Key:
Assay in all cases: PBM binding z-score (relative to random genomic background probes); higher = stronger binding; sequences stand for … in GC…GCGATTGACAGCGTAGAATGAAGG
[1] = tested on: PPARg:RXRa DBDmut IVT, anti-RXR (DBD mutation: RXRa K156A/R161A, NR concentration 270 nM, RXRa partner concentration 90 nM)
Outline: (§1)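 Probes were double-stranded and carried 34-nt variable regions with direct-repeat seeds, single-nucleotide variants, half-site ablations and random human genomic background sequences, printed on custom Agilent 4×180K protein-binding microarrays. Arrays were incubated 1 h with ligand-free nuclear receptor dimers in PBS pH 7.4, 2% milk, 0.02% Triton X-100, 1 mM DTT, 0.2 mg/mL BSA and 0.4 mg/ml salmon testes DNA. Antibodies against each partner (one per run) detected binding, and scanned fluorescence was regression-normalized. Binding z-scores use the random background probes as reference.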

[2] = tested on: PPARg:RXRa IVT, anti-PPARg (NR concentration 270 nM, RXRa partner concentration 90 nM)
Outline: as §1

[3] = tested on: PPARg DBDmut:RXRa IVT, anti-PPARg (DBD mutation: PPARg1 K132A/R137A, NR concentration 270 nM, RXRa partner concentration 90 nM)
Outline: as §1

[4] = tested on: PPARg DBDmut IVT, anti-PPARg (DBD mutation: PPARg1 K132A/R137A, NR concentration 270 nM)
Outline: as §1

[5] = tested on: PPARg homodimer (NR concentration 180 nM)
Outline: as §1

[6] = tested on: PXR:RXRa (NR concentration 270 nM, RXRa partner concentration 90 nM)
Outline: as §1

[7] = tested on: PXR homodimer (NR concentration 270 nM)
Outline: as §1

[8] = tested on: RARa:RXR (NR concentration 270 nM, RXRa partner concentration 90 nM)
Outline: as §1

[9] = tested on: RARa homodimer (NR concentration 270 nM)
Outline: as §1

[10] = tested on: RARb:RXRa (NR concentration 270 nM, RXRa partner concentration 90 nM)
Outline: as §1

[11] = tested on: RARb homodimer (NR concentration 270 nM)
Outline: as §1

[12] = tested on: RARg homodimer (NR concentration 270 nM)
Outline: as §1

[13] = tested on: RXRa DBDmut IVT, anti-RXR (DBD mutation: RXRa K156A/R161A, NR concentration 90 nM)
Outline: as §1

[14] = tested on: RXRa homodimer (NR concentration 180 nM)
Outline: as §1

[15] = tested on: THRa:RXRa (NR concentration 90 nM, RXRa partner concentration 90 nM)
Outline: as §1

[16] = tested on: THRa homodimer (NR concentration 90 nM)
Outline: as §1

[17] = tested on: VDR:RXRa (NR concentration 270 nM, RXRa partner concentration 90 nM)
Outline: as §1

[18] = tested on: VDR homodimer (NR concentration 270 nM)
Outline: as §1

[19] = tested on: RARg:RXRa (NR concentration 270 nM, RXRa partner concentration 90 nM)
Outline: as §1

Sequence: CCTAGTTGGTCAGGAGGTCACAAACCGGATATGA
- PBM binding z-score [1]: 1.35
- PBM binding z-score [2]: 3.19
- PBM binding z-score [3]: 0.681
- PBM binding z-score [4]: -0.00546
- PBM binding z-score [5]: 3.21
- PBM binding z-score [6]: 3.77
- PBM binding z-score [7]: 1.38
- PBM binding z-score [8]: 4.45
- PBM binding z-score [9]: 2.04
- PBM binding z-score [10]: 3.37
- PBM binding z-score [11]: 3.97
- PBM binding z-score [12]: 4.1
- PBM binding z-score [13]: 0.534
- PBM binding z-score [14]: 4.38
- PBM binding z-score [15]: 3.31
- PBM binding z-score [16]: 2.01
- PBM binding z-score [17]: 3.4
- PBM binding z-score [18]: 2.44

Sequence: CGTCCAAGGTCATAGGAGGTCATTGAAGACAGAT
- PBM binding z-score [1]: 3.6
- PBM binding z-score [2]: 4.68
- PBM binding z-score [3]: 0.258
- PBM binding z-score [4]: 0.325
- PBM binding z-score [5]: 4.58
- PBM binding z-score [6]: 7.17
- PBM binding z-score [7]: 10
- PBM binding z-score [8]: 6.52
- PBM binding z-score [9]: 2.32
- PBM binding z-score [10]: 5.47
- PBM binding z-score [11]: 5.6
- PBM binding z-score [19]: 7.14
- PBM binding z-score [12]: 7.75
- PBM binding z-score [13]: 4.08
- PBM binding z-score [15]: 5.39
- PBM binding z-score [16]: 3.7
- PBM binding z-score [18]: 6.14

Sequence: ATATGCAGGTTATCGGGTCATTCAGTTTGCGCAT
- PBM binding z-score [1]: 4.84
- PBM binding z-score [2]: 5.2
- PBM binding z-score [3]: 2.48
- PBM binding z-score [4]: 0.956
- PBM binding z-score [5]: 2.06
- PBM binding z-score [6]: 3.99
- PBM binding z-score [7]: 7.38
- PBM binding z-score [8]: 4.1
- PBM binding z-score [9]: 0.986
- PBM binding z-score [10]: 2.51
- PBM binding z-score [11]: 2.95
- PBM binding z-score [19]: 3.29
- PBM binding z-score [12]: 2.2
- PBM binding z-score [13]: 1.56
- PBM binding z-score [15]: 3.49
- PBM binding z-score [16]: 2.55
- PBM binding z-score [18]: 4

Sequence: TGAATGAAGTTAAAGATCAGGGAACGTGGCGTCG
- PBM binding z-score [1]: -0.838
- PBM binding z-score [2]: -0.0985
- PBM binding z-score [3]: 0.102
- PBM binding z-score [4]: 0.236
- PBM binding z-score [5]: -0.094
- PBM binding z-score [6]: -0.563
- PBM binding z-score [7]: -0.811
- PBM binding z-score [8]: -0.169
- PBM binding z-score [9]: -0.374
- PBM binding z-score [10]: -0.227
- PBM binding z-score [11]: -1
- PBM binding z-score [19]: -0.156
- PBM binding z-score [12]: 0.00438
- PBM binding z-score [13]: -0.803
- PBM binding z-score [15]: -0.586
- PBM binding z-score [16]: -1.06
- PBM binding z-score [18]: -0.533

Sequence: TGAATGACGTTAAAGATCAGGGAACGTGGCGTCG
- PBM binding z-score [1]: -1.13
- PBM binding z-score [2]: 0.0329
- PBM binding z-score [3]: 0.97
- PBM binding z-score [4]: 0.284
- PBM binding z-score [5]: -0.272
- PBM binding z-score [6]: -0.444
- PBM binding z-score [7]: -0.0558
- PBM binding z-score [8]: -0.209
- PBM binding z-score [9]: 0.184
- PBM binding z-score [10]: -0.171
- PBM binding z-score [11]: -0.807
- PBM binding z-score [19]: 0.00646
- PBM binding z-score [12]: 0.113
- PBM binding z-score [13]: -0.922
- PBM binding z-score [15]: -0.478
- PBM binding z-score [16]: -0.747
- PBM binding z-score [18]: -0.61

Sequence: ATCGAACGGTCGACGAGGTGAGTATACACCGTTT
- PBM binding z-score [1]: -0.724
- PBM binding z-score [2]: 0.667
- PBM binding z-score [3]: 0.31
- PBM binding z-score [4]: 0.651
- PBM binding z-score [5]: -0.218
- PBM binding z-score [6]: -0.192
- PBM binding z-score [7]: -0.411
- PBM binding z-score [8]: -0.0707
- PBM binding z-score [9]: -0.605
- PBM binding z-score [10]: 0.92
- PBM binding z-score [11]: 0.461
- PBM binding z-score [19]: 0.635
- PBM binding z-score [12]: 1.21
- PBM binding z-score [13]: -0.546
- PBM binding z-score [15]: 1.26
- PBM binding z-score [16]: 0.292
- PBM binding z-score [18]: -0.356

Sequence: CCTAGTTGGGCAGGAGGTCACACACCGGATATGA
- PBM binding z-score [1]: 0.343
- PBM binding z-score [2]: 2.59
- PBM binding z-score [3]: -0.448
- PBM binding z-score [4]: -0.00376
- PBM binding z-score [5]: 2.16
- PBM binding z-score [6]: 3.77
- PBM binding z-score [7]: 0.916
- PBM binding z-score [8]: 3.7
- PBM binding z-score [9]: 1.59
- PBM binding z-score [10]: 3.15
- PBM binding z-score [11]: 3.48
- PBM binding z-score [19]: 3.98
- PBM binding z-score [12]: 3.52
- PBM binding z-score [13]: -0.0255
- PBM binding z-score [15]: 3.14
- PBM binding z-score [16]: 1.57
- PBM binding z-score [18]: 1.37

Sequence: AGTCAAAATTCACTAGGTAACGTAAGATTCAGCT
- PBM binding z-score [1]: 1.45
- PBM binding z-score [2]: 2.58
- PBM binding z-score [3]: 1.21
- PBM binding z-score [4]: 0.716
- PBM binding z-score [5]: 1.09
- PBM binding z-score [6]: 0.12
- PBM binding z-score [7]: 0.568
- PBM binding z-score [8]: 1.48
- PBM binding z-score [9]: 1.44
- PBM binding z-score [10]: 0.258
- PBM binding z-score [11]: 0.0175
- PBM binding z-score [19]: 0.434
- PBM binding z-score [12]: 0.425
- PBM binding z-score [13]: 0.24
- PBM binding z-score [15]: 0.806
- PBM binding z-score [16]: 0.608
- PBM binding z-score [18]: 0.272

Reference: the supplement of paper PMC6555819
